Test results as given in PubChem BioAssay (Tox21).
“And” between values parts separate entries of the source, which are not always exact repeats. Identical values can stand only once. Records with an inconclusive call do not appear. More than one record can exist for a structure, and the calls need not agree. The source made the active and inactive calls. Unless noted, calls come from the whole dose curve; as a rule, active = well fitted curve in the direction sought with a large enough effect in the repeat runs; inconclusive = weak or mixed curves; inactive = no such curve, though single readings can be large; an effect the other way counts as inactive or inconclusive.

Key:
[1] = qHTS RealTime-Glo MT Cell Viability Assay in HEK293 cells - 0 hour (AID 1224880); details: RealTime-Glo luminescence; series mostly up to 76.8 µM; note: top concentration of the series differs between compounds; nearly all actives have a fitted effect of over 45% in size
Summary of the method: (§1)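 600 cells/well were plated with the nonlytic NanoLuc/prosubstrate reagent, pre-incubated 5 h, then given 23 nL of compound in DMSO. Incubation at 37 C for 40 h, with luminescence from viable-cell-reduced substrate read repeatedly from 0 h.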

[2] = A CellTox Green Cytotoxicity Assay to monitor cytotoxicity in HEK293 cells - 32 hour (AID 1224881); details: CellTox Green fluorescence; series mostly up to 76.8 µM; note: nearly all actives have a fitted effect of over 40% in size
Summary of the method: (§2)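 HEK293 cells, 600/well, were preincubated 5 hours and then exposed to compounds at 37 C for up to 40 hours. A cell-impermeant cyanine dye staining dead-cell DNA was read by fluorescence at 0, 8, 16, 24, 32 and 40 h time points.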

[3] = A CellTox Green Cytotoxicity Assay to monitor cytotoxicity in HEK293 cells - 8 hour (AID 1224884); details: CellTox Green fluorescence; series mostly up to 76.8 µM; note: nearly all actives have a fitted effect of over 35% in size
Summary of the method: as §2

[4] = qHTS RealTime-Glo MT Cell Viability Assay in HepG2 cells - 16 hour (AID 1224885); details: RealTime-Glo luminescence; series mostly up to 76.8 µM; note: nearly all actives have a fitted effect of over 50% in size
Summary of the method: (§3)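 qHTS, HepG2, 600 cells/well, RealTime-Glo (NanoLuc + prosubstrate) added with cells; 5 h preincubation; DMSO compound addition; 37 C; luminescence at 0/8/16/24/32/40 h.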

[5] = qHTS RealTime-Glo MT Cell Viability Assay in HEK293 cells - 24 hour (AID 1224886); details: RealTime-Glo luminescence; series mostly up to 76.8 µM; note: nearly all actives have a fitted effect of over 50% in size; note: potency is the fitted concentration of half-maximal effect
Summary of the method: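 Assay medium contained NanoLuc luciferase plus cell-permeant prosubstrate, added with HEK293 cells at 600 cells/well. After 5 h at 37 C/5% CO2 compounds were added; plates stayed at 37 C for 40 h with serial luminescence reads.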

[6] = qHTS RealTime-Glo MT Cell Viability Assay in HEK293 cells - 8 hour (AID 1224887); details: RealTime-Glo luminescence; series mostly up to 76.8 µM; note: top concentration of the series differs between compounds; nearly all actives have a fitted effect of over 50% in size
Summary of the method: as §1

[7] = A CellTox Green Cytotoxicity Assay to monitor cytotoxicity in HEK293 cells - 16 hour (AID 1224888); details: CellTox Green fluorescence; series mostly up to 76.8 µM; note: nearly all actives have a fitted effect of over 35% in size
Summary of the method: as §2

[8] = qHTS RealTime-Glo MT Cell Viability Assay in HepG2 cells - 0 hour (AID 1224889); details: RealTime-Glo luminescence; series mostly up to 76.8 µM; note: nearly all actives have a fitted effect of over 50% in size
Summary of the method: as §3

[9] = A CellTox Green Cytotoxicity Assay to monitor cytotoxicity in HepG2 cells - 8 hour (AID 1224890); details: CellTox Green fluorescence; series mostly up to 76.8 µM; note: nearly all actives have a fitted effect of over 45% in size
Summary of the method: (§4)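 HepG2 cells, 600/well, preincubated 5 h with CellTox Green dye, then exposed to Tox21 compounds in DMSO at 37 C for up to 40 h. Dead-cell DNA fluorescence read at the indicated time point.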

[10] = qHTS assay to identify small molecule antagonists of the estrogen receptor alpha (ER-alpha) signaling pathway using the BG1 cell line in the presence of 0.1 nM 17-beta-estradiol - cell viability counter screen (AID 1259241); details: VM7Luc4E2 (BG1) viability, CellTiter-Fluor protease, 22 h, 0.1 nM estradiol agonist added; series mostly up to 92.4 µM; note: nearly all actives have a fitted effect of over 40% in size
Summary of the method: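 VM7Luc4E2, 4,000 cells/well, phenol red-free medium + 10% charcoal-stripped FBS; 24 hr plating; cpd + 0.1 nM E2 final, 22 hr 37C/5% CO2; CellTiter-Fluor 30 min, fluorescence.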

[11] = qHTS assay to identify small molecule antagonists of the androgen receptor (AR) signaling pathway using the MDA cell line in the presence of 0.5 nM R1881 - cell viability counter screen (AID 1259242); details: MDA-kb2 viability, CellTiter-Fluor protease fluorescence, 16 h; series mostly up to 92.4 µM; note: nearly all actives have a fitted effect of over 45% in size
Summary of the method: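 MDA-kb2 cells (MMTV-luciferase, AR/GR responsive) were treated with compounds plus 0.5 nM R1881 (final) for 16 hr at 37C, 0% CO2. Viability was then read in the same wells as live-cell protease fluorescence (CellTiter-Fluor, 30 min).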

[12] = biological target: Estrogen receptor (Homo sapiens) (UniProt P03372); assay: qHTS assay to identify small molecule antagonists of the estrogen receptor alpha (ER-alpha) signaling pathway using the BG1 cell line in the presence of 0.1 nM 17-beta-estradiol (AID 1259244); details: VM7Luc4E2 (BG1) ERE-luciferase, antagonist mode, 0.1 nM E2, 22 h; series mostly up to 92.4 µM; note: nearly all actives have a fitted effect of over 50% in size
Summary of the method: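 VM7Luc4E2 cells (endogenous full-length ER-alpha, 4×ERE-luciferase), kept 5 days in phenol red-free, charcoal-stripped FBS medium; 4,000 cells/well. Compounds added with 0.1 nM (final) 17beta-estradiol, 22 hr at 37C; luminescence read with ONE-Glo after 30 min.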

[13] = qHTS assay to identify small molecule phospholipidosis (PLD) inducers (AID 1259344; active = well fitted curve in the direction sought with a large enough effect; an effect the other way counts as inactive or inconclusive); details: HepG2 phospholipidosis, LipidTOX Red imaging, 24 h; series mostly up to 38.3 µM
Summary of the method: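 HepG2 cells on collagen I, attached 4 h at 37 C, were co-treated with compound and LipidTOX Red dye for 24 h at 37 C, then fixed with paraformaldehyde plus Hoechst 33342 and imaged by high-content microscopy for phospholipid accumulation.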

[14] = qHTS assay to identify small molecule HDAC inhibitors (AID 1259364); details: HCT-116 HDAC-Glo I/II luminescence, 2 h; series mostly up to 92.4 µM; note: nearly all actives have a fitted effect of over 45% in size; note: potency is the fitted concentration of half-maximal effect
Summary of the method: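 Wild-type HCT-116 cells, plated overnight at 37 C, exposed to compounds 2 hr at 37 C; luminogenic HDAC-Glo substrate then added 30 min at room temperature. Luminescence reports relative endogenous class I/II HDAC activity.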

[15] = qHTS assay to identify small molecule HDAC inhibitors - cell viability counter screen (AID 1259365); details: HCT-116 viability, CellTiter-Glo ATP luminescence, 2 h; series mostly up to 92.4 µM; note: nearly all actives have a fitted effect of over 50% in size
Summary of the method: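 Luminescence from CellTiter-Glo, developed 30min at room temperature, reports viability of wild-type HCT-116 cells treated 2hr with compounds at 37 C and 5% CO2 after overnight plating.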

[16] = qHTS assay to identify small molecule agonists of the sonic hedgehog signaling (Shh) pathway - cell viability counter screen (AID 1259366); details: NIH/3T3 Gli1-Luc viability, CellTiter-Fluor, 24 h; series mostly up to 92.4 µM; note: nearly all actives have a fitted effect of over 50% in size; note: potency is the fitted concentration of half-maximal effect
Summary of the method: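 Cytotoxicity counter screen run in the same wells as the Shh reporter assay. NIH/3T3 cells carrying a Gli1 response element–driven luciferase were treated with DMSO-dissolved compounds for 24hr, and live-cell protease activity was measured with CellTiter-Fluor.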

[17] = A CellTox Green Cytotoxicity Assay to monitor cytotoxicity in HepG2 cells - 0 hour (AID 1224882); details: CellTox Green fluorescence; series mostly up to 76.8 µM; note: nearly all actives have a fitted effect of over 35% in size
Summary of the method: as §4

[18] = qHTS assay to identify small molecule antagonists of the sonic hedgehog signaling (Shh) pathway - cell viability counter screen (AID 1259367); details: NIH/3T3 Gli1-Luc viability, CellTiter-Fluor, 24 h; series mostly up to 92.4 µM; note: nearly all actives have a fitted effect of over 55% in size
Summary of the method: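 NIH/3T3-derived Gli1-Luc reporter cells (2,000 per well) rested 4 hr at 37 C, then received DMSO compounds plus conditioned medium. After 23 hr of treatment, CellTiter-Fluor was added for 1 hr at 37C and fluorescence read.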

[19] = A CellTox Green Cytotoxicity Assay to monitor cytotoxicity in HepG2 cells - 32 hour (AID 1224883); details: CellTox Green fluorescence; series mostly up to 76.8 µM; note: nearly all actives have a fitted effect of over 50% in size
Summary of the method: as §4

[20] = biological target: Androgen receptor (Homo sapiens) (UniProt P10275); assay: qHTS assay to identify small molecule antagonists of the androgen receptor (AR) signaling pathway using the MDA cell line in the presence of 0.5 nM R1881 (AID 1259243); details: MDA-kb2 MMTV-luciferase, R1881 0.5 nM, 16 h; series mostly up to 92.4 µM; note: nearly all actives have a fitted effect of over 50% in size
Summary of the method: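 MDA-kb2 cells (MMTV-luciferase, responsive to AR and GR) at 3,000/well, rested 5 h at 37C, 0% CO2, then given compounds plus 0.5 nM R1881 (final) for 16 hr. Luciferase read with ONE-Glo after 30 min at room temperature.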

Measured: Potency

Sequence of Estrogen receptor (Homo sapiens) (P03372 whole entry, looked up): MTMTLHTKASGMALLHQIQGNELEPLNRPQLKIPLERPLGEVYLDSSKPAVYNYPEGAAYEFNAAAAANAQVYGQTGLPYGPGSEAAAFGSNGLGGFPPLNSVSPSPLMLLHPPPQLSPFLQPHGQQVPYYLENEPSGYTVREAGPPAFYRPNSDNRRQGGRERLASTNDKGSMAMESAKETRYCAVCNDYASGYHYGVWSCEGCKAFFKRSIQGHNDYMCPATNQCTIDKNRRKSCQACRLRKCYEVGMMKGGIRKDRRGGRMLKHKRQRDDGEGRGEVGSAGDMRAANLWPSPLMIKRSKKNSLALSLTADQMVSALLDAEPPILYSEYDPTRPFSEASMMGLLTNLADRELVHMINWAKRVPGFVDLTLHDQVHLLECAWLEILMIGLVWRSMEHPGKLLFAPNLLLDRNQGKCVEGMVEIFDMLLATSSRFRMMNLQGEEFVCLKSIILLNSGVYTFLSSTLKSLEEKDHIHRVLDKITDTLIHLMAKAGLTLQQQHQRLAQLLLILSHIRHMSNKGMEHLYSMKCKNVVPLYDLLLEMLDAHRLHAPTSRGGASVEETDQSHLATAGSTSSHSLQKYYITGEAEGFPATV
Sequence of Androgen receptor (Homo sapiens) (P10275 whole entry, looked up): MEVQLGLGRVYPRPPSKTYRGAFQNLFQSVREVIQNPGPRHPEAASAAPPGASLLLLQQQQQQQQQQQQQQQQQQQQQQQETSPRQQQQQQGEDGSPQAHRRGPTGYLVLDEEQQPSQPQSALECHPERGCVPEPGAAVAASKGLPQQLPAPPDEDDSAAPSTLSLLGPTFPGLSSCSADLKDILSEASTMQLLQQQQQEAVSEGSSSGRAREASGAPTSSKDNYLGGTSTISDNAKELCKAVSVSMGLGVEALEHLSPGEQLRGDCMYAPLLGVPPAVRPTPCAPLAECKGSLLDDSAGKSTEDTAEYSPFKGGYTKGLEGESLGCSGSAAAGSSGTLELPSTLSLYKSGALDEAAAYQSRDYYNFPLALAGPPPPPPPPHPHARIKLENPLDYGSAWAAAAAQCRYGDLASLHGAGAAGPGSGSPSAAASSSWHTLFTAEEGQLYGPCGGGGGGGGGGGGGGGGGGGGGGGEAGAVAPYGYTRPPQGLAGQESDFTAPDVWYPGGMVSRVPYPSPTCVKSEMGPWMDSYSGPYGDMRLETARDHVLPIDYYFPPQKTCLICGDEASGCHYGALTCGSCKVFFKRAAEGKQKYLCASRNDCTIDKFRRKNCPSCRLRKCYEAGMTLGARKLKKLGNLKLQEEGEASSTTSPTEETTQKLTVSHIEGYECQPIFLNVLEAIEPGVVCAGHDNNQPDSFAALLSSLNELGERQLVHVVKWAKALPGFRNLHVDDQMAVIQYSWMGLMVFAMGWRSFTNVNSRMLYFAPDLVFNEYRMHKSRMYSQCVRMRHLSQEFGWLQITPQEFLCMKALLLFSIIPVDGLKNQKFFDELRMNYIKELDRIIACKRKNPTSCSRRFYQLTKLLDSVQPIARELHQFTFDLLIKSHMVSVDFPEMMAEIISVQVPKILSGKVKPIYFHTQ

COC(=O)c1ccccc1O
not listed: [17] | [18] | [19] | [20]
inactive: all other assays above

CC(C)(N=C=O)c1cccc(C(C)(C)N=C=O)c1
not listed: [11] | [12] | [13] | [16] | [19] | [20]
inactive: all other assays above

CC(C)(C)C1CCC(O)CC1 (stereo unspecified)
not listed: [11] | [13] | [17] | [20]
inactive: all other assays above

c1ccc2[nH]cnc2c1
not listed: [8] | [11] | [12] | [13] | [18] | [19] | [20]
inactive: all other assays above

C=C1CC[C@H](O)CC1=C/C=C1\CCC[C@]2(C)[C@@H]([C@H](C)/C=C/[C@H](C)C(C)C)CC[C@@H]12
active: [5] 43.6 µM
not listed: [6] | [11] | [12] | [16] | [18] | [19] | [20]
inactive: all other assays above

COCC(C)O (stereo unspecified)
not listed: [8] | [13] | [18] | [19] | [20]
inactive: all other assays above

O=C(Cl)c1c(Cl)c(Cl)c(C(=O)Cl)c(Cl)c1Cl
not listed: [8] | [13] | [17] | [19] | [20]
inactive: all other assays above

CC(=O)CCc1ccccc1
not listed: [8] | [12] | [13] | [18] | [19] | [20]
inactive: all other assays above

NC(=O)NNc1ccccc1
not listed: [12] | [17] | [19] | [20]
inactive: all other assays above

Cc1cc(O)cc(C)c1Cl
not listed: [8] | [11] | [12] | [16] | [19] | [20]
inactive: all other assays above

CCCCCCC(C)(C)S
not listed: [8] | [12] | [13] | [17] | [18] | [20]
inactive: all other assays above

CCCCCCCCCCC=CC1CC(=O)OC1=O (stereo unspecified)
not listed: [8] | [12] | [13] | [17] | [19] | [20]
inactive: all other assays above

CC(C)(CO)COC(=O)C(C)(C)CO
not listed: [8] | [13] | [16] | [17] | [19]
inactive: all other assays above

CCCCC(CC)C(=O)OCCOCCOCCOC(=O)C(CC)CCCC (stereo unspecified)
not listed: [2] | [5] | [13] | [16] | [17]
inactive: all other assays above

CC(=O)[C@@]1(O)CC[C@H]2[C@@H]3CCC4=CC(=O)CC[C@]4(C)[C@H]3CC[C@@]21C
not listed: [2] | [8] | [11] | [12] | [20]
inactive: all other assays above

NS(=O)(=O)c1cc2c(cc1Cl)NC=NS2(=O)=O
not listed: [2] | [11] | [18] | [20]
inactive: all other assays above

C/C=C(C)/C=C/C=C(C)C
not listed: [2] | [8] | [12] | [13] | [17] | [19] | [20]
inactive: all other assays above

CCOC(=O)C1OC1c1ccccc1 (stereo unspecified)
active: [14] 49.5 µM
not listed: [2] | [5] | [12] | [13] | [20]
inactive: all other assays above

O=[N+]([O-])C(CO)(CO)CO
active: [16] 30.2 µM and 48.6 µM
not listed: [2] | [8] | [11] | [13] | [17] | [18] | [19] | [20]
inactive: all other assays above

CN(CCOc1ccc(CC2SC(=O)NC2=O)cc1)c1ccccn1 (stereo unspecified)
30.5 µM (active) and inactive: [14]
not listed: [2] | [16] | [18] | [20]
inactive: all other assays above

O=C(Oc1ccccc1)c1ccc(O)cc1
active: [14] 21.8 µM and 21.7 µM
not listed: [2] | [8] | [12] | [13] | [16] | [17] | [20]
inactive: all other assays above

Clc1cc(Cl)c(Cl)cc1Cl
not listed: [2] | [11] | [13] | [17] | [19] | [20]
inactive: all other assays above

Cc1ccc(N)c(S(=O)(=O)O)c1
not listed: [2] | [12] | [13] | [20]
inactive: all other assays above

C=CC(=O)OCCCCCCCC(C)C
not listed: [2] | [8] | [13] | [18] | [19]
inactive: all other assays above

NCc1cccc(CN)c1
not listed: [2] | [8] | [13] | [17] | [18] | [19] | [20]
inactive: all other assays above

CCCCOCCO
not listed: [2] | [11] | [13] | [17] | [18] | [20]
inactive: all other assays above
